Compound activity (PubChem)
mcGAS lum: cyclic GMP-AMP synthase inhibitors, mouse, primary biochemical chemiluminescence; inhibition, % at 12.5 µM; 0.15% of 160,000 active; Q8C6L5; recombinant cGAS, Kinase-Glo ATP depletion luminescence;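 note: 0% = negative control wells and 100% = reference inhibitor with no enzyme activity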
NPYLR7 ag: agonists of mosquito NPYLR7 receptor, primary screen, cell-based, Aedes aegypti, calcium fluorescence, mosquito biting behavior. AID 1259423, 2018. HEK293T NPYLR7/Galpha15, GCaMP6s calcium fluorescence. Aedes aegypti neuropeptide Y-like receptor 7 (NPYLR7). 0.15% of 270,000 active. activation, % at 10 µM; in the data active = activation above about 40%;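 note: 0% = vehicle and 100% = reference agonist at the receptor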
hcGAS inh: Primary biochemical luminescence assay for human cyclic GMP-AMP synthase inhibitors; Q8N884; recombinant h-cGAS, ATP depletion, Kinase-Glo luminescence; inhibition, % at 12.5 µM; 0.081% of 290,000 active;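 note: 0% = vehicle reaction and 100% = reaction without DNA for no activity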
Target sequence (Q8N884 whole entry, looked up): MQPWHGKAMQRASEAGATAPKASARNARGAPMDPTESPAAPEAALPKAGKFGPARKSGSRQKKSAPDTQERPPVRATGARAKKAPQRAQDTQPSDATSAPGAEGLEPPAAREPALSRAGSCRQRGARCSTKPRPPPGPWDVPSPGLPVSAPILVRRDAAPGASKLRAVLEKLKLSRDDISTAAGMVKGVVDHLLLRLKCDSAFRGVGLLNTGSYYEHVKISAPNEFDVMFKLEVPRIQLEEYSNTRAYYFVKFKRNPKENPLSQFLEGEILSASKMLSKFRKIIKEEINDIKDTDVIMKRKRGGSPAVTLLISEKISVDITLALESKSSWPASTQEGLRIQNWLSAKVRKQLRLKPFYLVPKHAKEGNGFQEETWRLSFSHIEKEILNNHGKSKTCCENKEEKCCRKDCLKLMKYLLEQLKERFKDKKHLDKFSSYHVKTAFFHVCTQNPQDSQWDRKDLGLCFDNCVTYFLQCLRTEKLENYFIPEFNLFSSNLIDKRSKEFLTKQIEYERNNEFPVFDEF
* marks the source's active call; other numbers are inactive results; ! = not active in a repeat. The list is not random: actives were taken first. Their share in the collection is about 0.24%. Cut-off read from the data, not from the text of the source, unless noted: active = inhibition above about 40%; inactive = the rest.

What do the screens show for `O=C1NC(=S)N/C1=C\c1cc(Br)c(O)c(Br)c1`?
mcGAS lum: 9; NPYLR7 ag: 27; hcGAS inh: 15

What do the screens show for `O=C(O[C@@H]1Cc2c(O)cc(O)cc2O[C@@H]1c1cc(O)c(O)c(O)c1-c1c([C@H]2Oc3cc(O)cc(O)c3C[C@H]2O)cc(O)c(O)c1O)c1cc(O)c(O)c(O)c1`?
mcGAS lum: 37; NPYLR7 ag: -6; hcGAS inh: 54*

What do the screens show for `O=C(c1ccccc1)c1ccc2c3c(cccc13)C(=O)N(c1ccccc1)C2=O`?
mcGAS lum: 1; NPYLR7 ag: -15; hcGAS inh: 4

Results for COc1ccc(-c2n[nH]c(=S)n2N=Cc2ccc(OC)c(Br)c2)cc1 ?
mcGAS lum: -5; NPYLR7 ag: 5; hcGAS inh: -5

What do the screens show for `CCC(=O)N(C)c1nnc(C23CC4CC(CC(C4)C2)C3)s1`?
mcGAS lum: -2; NPYLR7 ag: 3; hcGAS inh: -4

What do the screens show for `O=c1cc(Cc2ccccc2)nc2c(-c3ccccc3)c(C(F)(F)F)[nH]n12`?
NPYLR7 ag: -11; hcGAS inh: 68*

Results for CC1COCCN1C(=O)c1ccc2c(c1)Cc1ccccc1-2 (centres undefined) ?
NPYLR7 ag: 7; hcGAS inh: -2

How did COc1ccc(/C=C2\Oc3c(ccc4c3CN(Cc3ccncc3)CO4)C2=O)cc1OC do in these assays?
mcGAS lum: -9; NPYLR7 ag: 83*; hcGAS inh: -4

Results for c1ccc2c(-c3cc(NC4CCNCC4)nc4[nH]ccc34)n[nH]c2c1 ?
mcGAS lum: -11; NPYLR7 ag: 24; hcGAS inh: 19

What do the screens show for `Cc1cc(C)cc(Cn2c(C)c(C(=O)NCc3ccccc3C(F)(F)F)sc2=O)c1`?
NPYLR7 ag: 29; hcGAS inh: -5

Results for Cc1cc(NC(=O)CCl)ccc1N1CCCC1 ?
mcGAS lum: 1; NPYLR7 ag: 5; hcGAS inh: 0

How did COc1cc(/C=C2\SC(=S)N(C(C)C(=O)O)C2=O)ccc1O (centres undefined) do in these assays?
mcGAS lum: -1; NPYLR7 ag: 82*; hcGAS inh: -10

How did Nc1ccc(Oc2cc(N)cc(Oc3ccccc3)c2)cc1 do in these assays?
mcGAS lum: -3; NPYLR7 ag: 74*; hcGAS inh: -3

Results for CCOC(=O)c1ccccc1NC(=O)CSc1ccc(-c2cccs2)nn1 ?
mcGAS lum: -6; NPYLR7 ag: -4; hcGAS inh: 0

What do the screens show for `CO[C@@]1(NC(=O)CSCC#N)C(=O)N2C(C(=O)O)=C(CSc3nnnn3C)CSC21` (some centres undefined)?
NPYLR7 ag: 49*!; hcGAS inh: -6

Results for Cc1cc(C(=O)NCCc2ccccc2)n2nc(C(C)(C)C)cc2n1 ?
mcGAS lum: -5; NPYLR7 ag: 18; hcGAS inh: -6

Results for COc1cc2c(cc1OC)CN(S(=O)(=O)c1ccc(OC)c(N3CCN(C(=O)c4ccccc4OC(F)(F)F)CC3)c1)CC2 ?
mcGAS lum: -5; NPYLR7 ag: 25; hcGAS inh: -6

What do the screens show for `Cn1ccnc1CN1C[C@H](Oc2ccccn2)[C@H]2C[C@@H]1Cc1c2[nH]c2ccccc12`?
mcGAS lum: -4; NPYLR7 ag: 20; hcGAS inh: 2

How did COCCCNCc1nc2sc3c(c2c(=O)[nH]1)CCN(Cc1ccccc1)C3 do in these assays?
mcGAS lum: 3; NPYLR7 ag: -4; hcGAS inh: 4

How did O=C(NC1=NCCS1)C(C(F)(F)F)C(F)(F)F do in these assays?
mcGAS lum: -2; hcGAS inh: 4

How did O=C(COC(=O)C=Cc1ccco1)COC(=O)C=Cc1ccco1 do in these assays?
NPYLR7 ag: -15; hcGAS inh: 16

Results for Cc1c2ccccc2[nH]c2c1oc1cc(=O)ccc12 ?
NPYLR7 ag: 13; hcGAS inh: -6

How did CN1C(=S)N(c2ccc3c(c2)OCO3)C(=O)/C1=C\c1cccc(OCCO)c1 do in these assays?
mcGAS lum: -3; NPYLR7 ag: 34; hcGAS inh: -1

How did COCCCNCc1c(-c2ccc(F)cc2)noc1N1CCOCC1 do in these assays?
NPYLR7 ag: 46*; hcGAS inh: -3

How did CC1(C)CC(=O)C2C(=Nc3[nH]c(=S)[nH]c(=O)c3C2c2ccc3c(c2)OCO3)C1 (centres undefined) do in these assays?
mcGAS lum: -4; NPYLR7 ag: 43*; hcGAS inh: -6

How did CCOc1ccccc1NC(=O)N1CC(=O)N2CCc3c(F)cccc3C2C1 (centres undefined) do in these assays?
mcGAS lum: -3; NPYLR7 ag: 10; hcGAS inh: 0
